Laboratory results as given in PubChem BioAssay (NCATS).
Records with an inconclusive call do not appear. Calls of active or inactive are those of the source. The call rests on the fitted dose curve; in most records, active means well fitted cell-killing curve with a large enough effect; inconclusive means small, poorly fitted or top-dose-only effect; inactive means flat fitted curve, though single readings scatter.

Assay: Cell Viability - LYMP2-006 (AID 978); further: nearly all actives have a fitted effect of over 60% in size
Conditions: LYMP2-006 lymphoblastoid cell viability, qHTS; series mostly up to 92.2 µM; activity change, negative = cytotoxicity: at the top concentration
Excerpt: NIH Chemical Genomics Center [NCGC]
NIH Molecular Libraries Screening Centers Network [MLSCN]
National Institutes of Environmental Health Sciences [NIEHS]
National Toxicology Program [NTP]
We have developed a 1536-well cell-based assay for quantitative high throughput screening (qHTS) against a number of cell lines to determine in vitro cytotoxicity of small molecules. This particular assay uses a human lymphoblastoid cell line (LYMP2-006) purchased from Coriell Institute for Medical Research.
NCGC Assay Protocol Summary:
The CellTiter-Glo luminescent cell viability assay (Promega) is a homogeneous method to measure the number of viable cells in culture. The end point readout of this assay is based on quantitation of intracellular ATP, an indicator of metabolic activity, using the luciferase reaction. Luciferase catalyzes the oxidation of beetle Luciferin to oxyluciferin and light in the presence of ATP. The luminescent signal is proportional to amount of ATP present.
Using the CellTiter-Glo luminescent cell viability assay, the amount of cellular ATP was measured in the lymphoblastoid cell line with complete culture medium following compound treatment for 24 hours. The assay was performed in opaque white Kalypsys 1536-well plates. In the screen, tetraoctylammonium bromide was used as positive control. Library compounds were measured for their ability to cause acute toxicity in the cell line, as reflected by a decrease in intracellular ATP levels, in a concentration-dependent manner. […] AC50 values were determined from concentration-response data modeled with the standard Hill equation.
qHTS protocol for CellTiter Glo lymphoblastoid cellular assay
[Step] [Parameter] [Value] [Description]
1. Reagent; 5 uL; 2500 lymphoblastoid cells/well
2. Time; 5 hr; 37 C incubation
4. Controls; 23 nL; Tetraoctylammonium bromide 6.4pM to 92 uM
5. Time; 24 hr; 37 C incubation
6. Reagent; 5 uL; CellTiter Glo reagent
7. Time; 30 min; Room Temperature
8. Detection; Luminescence; Viewlux plate reader
Keywords: cell viability, cytotoxicity, lymphoblastoid cell line, luminescence, NTPHTS, NTPHTS_NCGC, NIEHS, DSSTox, MLSMR, MLSCN, NIH Roadmap, qHTS, NCGC
On the % scale 0 is the no-effect control and ±100 the full control effect.

Row | SMILES | activity change, negative = cytotoxicity
1 | C=CC(=O)OCC(C)C | -1.27% (inactive)
2 | Cc1ccccc1[N+](=O)[O-] | -17.5% (inactive)
3 | Cc1ccc([N+](=O)[O-])cc1 | 7.87% (inactive)
4 | Cc1cc(-c2ccc(N)c(C)c2)ccc1N | -2.09% (inactive)
5 | Nc1ccc(Cl)c(Cl)c1 | -1.58% (inactive)
6 | N#CCCCCC#N | 6.19% (inactive)
7 | CSSC | -8.09% (inactive)
8 | O=C(Cc1ccccc1)OCc1ccccc1 | -3.71% (inactive)
9 | ClCC(Cl)CCl | -7.38% (inactive)
10 | CC(C)C#N | -14.8% (inactive)
11 | Oc1c(Cl)c(Cl)cc(Cl)c1Cl | -17% (inactive)
12 | O=C(Cl)c1ccccc1F | -8.64% (inactive)
13 | O=S(=O)(Cl)c1ccccc1 | -9.15% (inactive)
14 | Cc1ccc(N)c(C)c1 | -2.59% (inactive)
15 | N#CCBr | -4.28% (inactive)
16 | O=P(OCCCl)(OCCCl)OCCCl | -3.69% (inactive)
17 | Oc1ccc(Cl)c(Cl)c1Cl | 6.66% (inactive)
18 | COC(=O)Nc1cccc(OC(=O)Nc2cccc(C)c2)c1 | -3.38% (inactive)
19 | CCCCCCCCCCCCCl | -2.77% (inactive)
20 | O=[N+]([O-])c1ccccc1O | -3.7% (inactive)

Row | SMILES | activity change, negative = cytotoxicity
21 | Nc1ccc(-c2ccc(N)cc2)cc1 | 1.96% (inactive)
22 | CCCCCc1cc(O)cc(O)c1 | -21.2% (inactive)
23 | c1ccoc1 | 3.86% (inactive)
24 | C=CC(=O)OCC(CC)CCCC (stereo not given) | 3.23% (inactive)
25 | O=[N+]([O-])c1cccc(O)c1 | -3.01% (inactive)
26 | N#CCCC#N | -4.38% (inactive)
27 | CC(C)CC(C)N (stereo not given) | 10.6% (inactive)
28 | Nc1ccc([N+](=O)[O-])cc1N | -11.9% (inactive)
29 | C=CC(=O)OC | -1.88% (inactive)
30 | c1ccc(C2CO2)cc1 (stereo not given) | -0.401% (inactive)
31 | c1ccc2c(c1)CCNC2 | 0.55% (inactive)
32 | CCOC(=O)C1OC1(C)c1ccccc1 (stereo not given) | -2.94% (inactive)
33 | C=C(Cl)CSC(=S)N(CC)CC | -13.7% (inactive)
34 | ClC(Cl)C(Cl)Cl | 12.1% (inactive)
35 | Nc1ccc(Cc2ccc(N)cc2)cc1 | -16% (inactive)
36 | ClC(Cl)(Cl)C(Cl)(Cl)Cl | 9.52% (inactive)
37 | ClCCCCl | 0.831% (inactive)
38 | O=[N+]([O-])CCO | -0.181% (inactive)
39 | CCBr | 0.469% (inactive)
40 | Clc1ccccc1 | 14.7% (inactive)
